Pf growth 48h: Primary qHTS for delayed death inhibitors of the malarial parasite plastid, 48 hour incubation. hit rate 5.9% among 310,000. P. falciparum luciferase growth in erythrocytes, 48 h. Potency, µM (top dose mostly 28.7 µM), for inactives: at the highest dose activity change, negative = inhibition, hits mostly inhibitors. AID 504832, 2011; note: potency is the fitted concentration of half-maximal effect; % is set by controls: 0 for no effect and ±100 for the full control effect
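Erythrocytes infected with P. falciparum carrying an integrated firefly luciferase reporter (2% hematocrit, 0.1% parasitemia final) were exposed to compounds in RPMI 1640 with 0.5% Albumax at 37 C, 5% CO2. Growth inhibition was scored as reduced luminescence.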
Pf growth 96h: Primary qHTS for delayed death inhibitors of the malarial parasite plastid, 96 hour incubation; hit rate 6.9% among 320,000; Potency, µM (series often up to 28.7 µM), for inactives: at the top dose activity change, negative = inhibition, most hits filed as inhibitors; P. falciparum luciferase reporter growth, 96 h; note: potency is the fitted concentration of half-maximal effect; % is set by controls: 0 for no effect and ±100 for the full control effect
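Erythrocytes infected with luciferase-expressing P. falciparum were dispensed at 2% hematocrit and 0.05% parasitemia (final), then incubated with compounds 96 hours at 37 C in 5% CO2. Luminescence after detection reagent addition reported growth.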
Cycloheximide cs: Cycloheximide Counterscreen for Small Molecule Inhibitors of Shiga Toxin; cell reporter, cycloheximide protein synthesis inhibition counterscreen; max response, %; hit rate 12% among 300,000; AID 2314, 2010; in the data active = max response mostly above about 13%, no sharp cut-off; inactive = mostly below about 14%; note: read at 38.3 µM for the half of the compounds with a filed dose; 0% is about no effect
Shiga toxin inh: A qHTS for Small Molecule Inhibitors of Shiga Toxin | inhibition, % at 38.7 µM | Vero cells, Shiga toxin protein synthesis inhibition reporter | AID 2315, 2010 | hit rate 9.2% among 290,000; in the data active = inhibition mostly above about 28%, no sharp cut-off; inactive = mostly below about 43%; note: 0% is about no effect
The depositor's hits bear a star; i = inactive; u = inconclusive; x = no result shown. A selection: hits, their analogues and other compounds. The true share with any hit is near 21%. Unless noted, calls come from the whole dose curve; as a rule, active = well fitted inhibition curve with a large enough effect; inconclusive = small, poorly fitted or top-dose-only effect, or another doubt; inactive = no such curve, though single readings can be large or run the other way.

SMILES	Pf growth 48h	Pf growth 96h	Cycloheximide cs	Shiga toxin inh
Cc1cc(C)c(NC(=O)OCCN2CCOCC2)c(C)c1	2%	0.23µM*	8	-6
Cc1cccc(-n2ncc3c(N)ncnc32)c1	3%	-3%	52*	93
COc1cccc(NC(=O)c2ccc(-n3cnnn3)cc2)c1	18%	4.1µM*	7	29
COc1cc2c(cc1OC)C(c1cc(C)ccc1C)CC(=O)N2 (stereo not given)	-1%	u	1	-19
CC(=O)Nc1ccc(NC(=O)c2nc(S(=O)(=O)Cc3ccccc3)ncc2Cl)cc1	43%	u	37*	94*
CC(C)N1C(=O)C(=O)N(CC(=O)N2c3ccccc3NC(=O)CC2C)C1=O (stereo not given)	-6%	8%	x	x
CCCCc1nnc(NC(=O)C2CCCO2)s1 (stereo not given)	48%	u	15*	53*
COC(=O)c1c(C(=O)OC)c(-c2cccc(F)c2)n2c1CS(=O)C2 (stereo not given)	1%	45%	-2	-4
CCOC(=O)N1CCN(Cc2nc3c(c(=O)n(C)c(=O)n3C)n2Cc2cccc3ccccc23)CC1	12µM*	8.3µM*	-2	28
CCN(CC)C(=O)CSc1nc2sc3c(c2c(=O)n1CCOC)CCC3	u	u	-1	x
Cc1ccc(F)cc1NC(=O)CSc1nnc(CNC(=O)c2ccco2)n1C	31%	-1%	x	x
O=C(Nc1ccccc1)c1ccc(=O)[nH]n1	-12%	6%	-3	-2
O=C(Nc1ccc(Br)cc1)C1CCCN1S(=O)(=O)c1cccs1 (stereo not given)	x	3.7µM*	-4	3
CCSc1nnc(NC(=O)CSc2nc3c(c(=O)n2CC)SC(C)C3)s1 (stereo not given)	u	30%	-3	-10
COc1cc2c(cc1OC)CN(Cc1cc(=O)oc3cc(C)c(C)cc13)CC2	u	u	-2	4
S=C(NCCCc1ccccc1)Nc1ccccc1	u	-5%	20*	27
Cc1ccc(S(=O)(=O)N2CCCC2C(=O)Nc2cc(C)on2)cc1 (stereo not given)	4.7µM*	26%	-2	14
Cc1cc(C)n2c(Br)c(CSc3nc4ccccc4s3)nc2n1	27%	u	34*	17
Cc1ccc2nc(-c3ccc(-c4cccc(Cl)c4)cc3)c(NCc3ccccc3)n2c1	u	0%	x	x
COCc1nnc(NC(=O)c2cccc(NC(=O)C(C)C)c2)s1	89%	-30%	14*	27*
Cc1cc(OC(C)C(=O)NNC(=O)Nc2ccc(F)cc2F)cc(C)c1Cl (stereo not given)	7%	-20%	1	8
Cc1ccc(Cn2c(C(=O)NCCCN3CCOCC3)cc3sccc32)cc1	12µM*	116%	-4	-9
Cn1cccc1C(=O)OCC(=O)NC(=O)NC1CCCCC1	31%	59%	41*	63
CCCCCC(=O)NCc1c(C(F)(F)F)nn(C)c1N1CCOCC1	25%	u	-2	-3
COc1ccc(-c2noc(C3CCCN(C(=O)c4ccccc4OC)C3)n2)cc1 (stereo not given)	-13%	u	15	14
SMILES	Pf growth 48h	Pf growth 96h	Cycloheximide cs	Shiga toxin inh
Cc1ccccc1C(=O)Nc1ccc(Cl)cn1	173%	u	24*	115*
N=c1ccn2c(n1)OC1C(O)[C@@H](CO)O[C@H]12 (stereo not given in full)	x	x	17	16
CCOC(=O)CNC(=O)CSc1nc(-c2cccc(C)c2)ns1	5%	48%	11	26
COc1cc(C)ccc1OCc1cc(C(=O)N2CCCCCC2)no1	-19%	54%	30*	64*
CC(=O)c1c(C)[nH]c(C(=O)OCc2cccc(Cl)c2)c1C	-6%	21%	36*	82*
CCOc1ccccc1CNS(=O)(=O)c1cc(-c2cc(C)no2)ccc1OC	5%	12µM*	17	-2
O=c1[nH]n(Cc2ccccc2)c(=O)c2ccccc12	46%	100%	26*	4
CN(Cc1ccccc1)C(=O)c1ccccc1N(C)S(=O)(=O)c1ccccc1	-12%	u	x	x
COc1cc(/C=N/Nc2nc(C)cc(=O)[nH]2)ccc1OC(=O)c1cccnc1	-1%	-27%	1	2
CCOc1ccc(/C=N/NC(=O)c2cccc3ccccc23)c(OCC)c1	-1%	-16%	-2	-17
CC(C)CNC(=O)C1CCN(S(=O)(=O)c2ccc3c(c2)OCCO3)CC1	-26%	-25%	x	x
NC(=O)c1ccccc1N/C=C/C(=O)c1cccs1	128%	40%	44*	45*
O=C(CN1CCN(S(=O)(=O)c2ccc3c(c2)OCCO3)CC1)Nc1cccc(F)c1	-14%	-15%	x	x
COc1ccc(CC(=O)Nc2cccc(-c3ccc4nnc(C)n4n3)c2)cc1OC	-20%	u	1	1
COc1ccc(CC(=O)N2CCN=C2SCc2cccc([N+](=O)[O-])c2)cc1	10µM*	u	9	-5
Oc1cc(-c2ccccc2)c2ccccc2c1	u	12µM*	-5	-4
Cc1ccc(C(=O)NCc2ccc3c(c2)OCO3)cc1	-1%	u	13*	19
COc1ccc(NC(=O)c2cc(-c3ccccc3)nc3c2cnn3C(C)C)c(OC)c1	12µM*	u	x	x
COc1ccc(S(=O)(=O)CC2(O)CCN(C(=O)CC(C)C)CC2)cc1	9.3µM*	8%	1	-13
O=C(c1cc(-c2ccccc2)n[nH]1)N1CCN(S(=O)(=O)c2ccccc2)CC1	3.7µM*	u	-2	14
Cc1cc(C)c2c(N)c(C(=O)c3ccc(Cl)cc3Cl)sc2n1	13µM*	35%	7	-17
O=C(Cn1cnc([N+](=O)[O-])c1)NCc1ccc(F)cc1	1%	6.6µM*	-3	-9
Cc1ccc(F)c(C2C3C=CCC(c4ccccc4)C3C(=O)N2Cc2ccccc2)c1 (stereo not given)	x	x	9	-3
O=C(Nc1ccc(S(=O)(=O)N2CCCCC2)cc1)c1ccc(CN2CCc3ccccc3C2)cc1	u	7.4µM*	2	-7
COc1ccc2nc(Cl)c(C#N)cc2c1	22%	17%	-3	27
Cc1nn(-c2ccc(F)cc2)c(Cl)c1/C=C(\CC(=O)O)c1nc2ccccc2s1	38%	40%	-3	5
CC(=O)c1cc2c(cc1NC(=O)CSc1nc3ccc(C)cc3[nH]1)OCO2	u	55%	20*	4
COc1ccc(C2CC(c3cccs3)=NN2C(=O)CSc2nc(=O)n3cc(C)ccc3n2)cc1 (stereo not given)	10µM*	8.3µM*	x	x
CCN(CC)S(=O)(=O)c1ccc(Cl)c(C(=O)Oc2cccnc2)c1	74%	7%	-3	57
O=C(CCN1C(=O)C2CC=CCC2C1=O)Nc1nccs1 (stereo not given)	8%	54%	1	-8
